The values below come from PubChem BioAssay AID1468 (National Center for Advancing Translational Sciences (NCATS), 2008).

Hit rate of the full screen: of about 280,000 compounds, about 1,100 (0.39%) were called active. Not shown: some 7% with an inconclusive outcome. Only a selection was taken, and actives are over-represented in it overall. Values without a mark were called inactive. Calls come from the whole dose curve; as a rule, active = well fitted inhibition curve with a large enough effect; inconclusive = small, poorly fitted or top-dose-only effect, or effect the other way; inactive = flat fitted curve, though single readings scatter.
% is set by controls: 0 for no effect and ±100 for the full control effect; potency is the fitted concentration of half-maximal effect.

Chain of Microtubule-associated protein tau (Homo sapiens) (P10636 561-689 P618L limits assumed): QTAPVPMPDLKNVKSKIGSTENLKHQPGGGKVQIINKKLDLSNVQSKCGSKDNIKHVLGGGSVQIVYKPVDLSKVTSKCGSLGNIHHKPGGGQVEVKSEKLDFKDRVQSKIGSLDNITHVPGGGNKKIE

The assay addresses Microtubule-associated protein tau (Homo sapiens) (UniProt P10636). The experiment in a line: qHTS for Inhibitors of Tau Fibril Formation, Fluorescence Polarization. Note: nearly all actives have a fitted effect of over 55% in size. The conditions noted are these: K18 P301L tau heparin fibrillization, Alexa594 FP, 6 h; series mostly up to 57.7 µM; activity, negative = inhibition: at the top concentration. In outline: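 Heparin (20 uM) drove fibril formation of recombinant tau K18 P301L, 15 uM unlabeled with 0.24 uM Alexa 594 label, for 6 hr at 37 C in 100 mM sodium acetate pH 7. Fluorescence polarization (555/632 nm) read 1 hr after 30 uM ThT.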
Consider `O=C(Cn1ncc2c3ccccc3n(Cc3ccccc3)c2c1=O)NC1CCCCCC1`, for which the “activity, negative = inhibition” value was -3.1%.

Regarding `Cc1ccc(C)c(S(=O)(=O)c2nnn3c2nc(N2CCOCC2)c2sccc23)c1`, the “activity, negative = inhibition” value is -0.999%.

With `COc1ccc(-c2cn3nc(N4CCCC(C(=O)NCCCOC(C)C)C4)sc3n2)cc1` (centres undefined), the “activity, negative = inhibition” value was 12.2%.

Turning to `Fc1ccc(CSc2nc(NCc3ccccc3)c3ccccc3n2)cc1`, the “activity, negative = inhibition” value was 0.594%.

For the molecule `O=C(O)/C=C/c1cn(-c2ccccc2)nc1-c1cccs1`, the “activity, negative = inhibition” value was -2.28%.

Consider `O=C(CCCN1C(=O)/C(=C/c2ccccc2)SC1=S)Nc1ccc(O)cc1`, for which the “activity, negative = inhibition” value is -0.488%.

Consider `O=C(O)c1ccc(NC(=O)c2cn(-c3ccccc3)nc2-c2ccc(Cl)cc2)cc1`, for which the “activity, negative = inhibition” value is -3.57%.

For the molecule `Cc1ccc(OCCSc2nc3ccc(NC(=O)COc4ccc(C)cc4)cc3s2)cc1`, the “activity, negative = inhibition” value is 1.12%.

With `COc1ccc(NC(=O)Nc2ccc3nsnc3c2)cc1`, the “activity, negative = inhibition” value was 13.6%.

With `Cc1ccc(C(=O)N2c3ncnn3C3(CCCCC3)[C@@H]3CCCC[C@@H]32)cc1`, the “activity, negative = inhibition” value was -0.63%.

Take `O=C(CCC(=O)N1CC2CCCN2c2ccccc21)NCc1ccccc1Cl` (centres undefined): the “activity, negative = inhibition” value is 5.73%.

Take `COc1ccc(/C=C2\SC(=S)N(CC(=O)NNC(=O)c3ccncc3)C2=O)cc1`: the “activity, negative = inhibition” value was 0.355%.

As to `Cc1ccc(-c2nn(-c3ccccc3)cc2/C=C/C(=O)Nc2cccc(S(N)(=O)=O)c2)cc1`, the Potency is 14.1 µM (active).

Regarding `O=C(CSc1nnnn1-c1ccc(O)cc1)c1ccc(F)cc1`, the “activity, negative = inhibition” value is -6.29%.

In the case of `O=C(c1cccnc1)N(c1cc2sc(=O)oc2c2ccccc12)S(=O)(=O)c1ccccc1`, the Potency is 17.8 µM (active).

`O=C(CSc1nc(Nc2ccc(F)c(F)c2)c2ccccc2n1)c1ccc(Cl)cc1`: the “activity, negative = inhibition” value is -2.77%.

On to `Cc1ccc(Cl)cc1N1CCN(C(=O)C2CCC(CNS(=O)(=O)c3cccs3)CC2)CC1` (centres undefined), for which the “activity, negative = inhibition” value is -0.505%.

Turning to `CN(C)S(=O)(=O)c1cccc(C(=O)Nc2cccnc2)c1`, the “activity, negative = inhibition” value was 4.52%.

With `CCC(=O)N1CCc2cc(CNC(=O)Nc3ccccc3Cl)ccc21`, the “activity, negative = inhibition” value was 1.87%.

On to `CCOc1ccc(CNC(=O)Cn2cc3c(n2)-c2c(oc(C(=O)N4CCCC4)c2C)CC3)cc1`, for which the “activity, negative = inhibition” value is 1.02%.

For the molecule `COc1ccc(-c2nn(-c3ccccc3)cc2/C=C\C(=O)Nc2ccc(C(=O)O)cc2)cc1`, the “activity, negative = inhibition” value was -13.7%.

In the case of `COc1ccccc1N1CCN(C2C(=O)c3ccccc3N2C(C)=O)CC1` (centres undefined), the “activity, negative = inhibition” value was 1.47%.

Regarding `COC(=O)c1scc(-c2ccccc2)c1S(=O)(=O)Nc1ccccc1`, the “activity, negative = inhibition” value is -4.44%.

As to `CCCOc1ccc(NC(=O)CC2C(=O)N(c3ccccc3)C(=O)N2Cc2ccco2)cc1` (centres undefined), the “activity, negative = inhibition” value is -1.22%.

As to `CSc1nc(Nc2ccc(F)cc2)cc(-c2ccccc2)n1`, the Potency is 15.8 µM (active).

On to `CC(C)c1ccc(NS(=O)(=O)c2ccc3[nH]cc(C(=O)NC4CCCC4)c(=O)c3c2)cc1`, for which the Potency was 11.2 µM (active).

Consider `CCc1ccccc1NC(=O)N1CCC2(CC1)Oc1ccccc1C(=O)N2Cc1ccccc1F`, for which the “activity, negative = inhibition” value is 0.521%.

For the molecule `CCOc1ccc2nc(Nc3nc4ccc(NC(C)=O)cc4s3)sc2c1`, the “activity, negative = inhibition” value was 17.7%.

Consider `Cc1ccc(C(=O)Nc2ccc(C(=O)O)cc2)cc1S(=O)(=O)Nc1ccccc1`, for which the “activity, negative = inhibition” value was -5.55%.

With `CCN(CC)c1ccc2oc(=O)c(C)nc2c1`, the Potency was 12.6 µM (active).

Turning to `O=C(Nc1ccccc1)Nc1nc2ccccc2s1`, the “activity, negative = inhibition” value was -11.5%.

Turning to `O=C(COC(=O)c1ccccc1)Nc1cccc(S(=O)(=O)N2CCOCC2)c1`, the “activity, negative = inhibition” value was -4.57%.

On to `Cc1ccc(N(CC(=O)NCC(C)c2ccccc2)S(=O)(=O)N(C)C)cc1` (centres undefined), for which the “activity, negative = inhibition” value is -10.6%.

On to `CC(C)S(=O)(=O)c1csc(NC(=O)Nc2ccc(Cl)cc2)c1Cl`, for which the Potency is 31.6 µM (active).

As for `COc1ccccc1C(=O)NCCn1cc(SCc2ccccc2Cl)c2ccccc21`, the “activity, negative = inhibition” value was 7.76%.

`COc1ccc(C2CC(=O)N(Cc3ccccc3C)c3c2c(C)nn3-c2nc(C)cc(C)n2)c(OC)c1` (centres undefined): the “activity, negative = inhibition” value was 5.46%.

For the molecule `COc1ccc(Cc2nc3ccc(C(=O)NCc4ccccc4C)cc3o2)cc1`, the “activity, negative = inhibition” value is -4.5%.

`COc1ccc(N(C(=O)c2cccnc2)S(=O)(=O)c2ccc3c(c2)n(C)c(=O)n3C)cc1`: the “activity, negative = inhibition” value was -5.86%.

On to `CCNS(=O)(=O)c1ccc(NC(=O)Nc2cccc(C(F)(F)F)c2)cc1`, for which the Potency is 25.1 µM (active).

On to `COc1ccc(Cl)cc1NC(=O)C(C)Sc1nc2c(c(=O)[nH]1)CCCC2` (centres undefined), for which the “activity, negative = inhibition” value was -9.47%.

On to `Cc1cccc(N2CCN(C(=O)c3cnc(N4CCCC4)nc3C)CC2)c1C`, for which the “activity, negative = inhibition” value was 3.19%.

In the case of `O=C(Nc1cccc(NC(=O)c2ccc(Br)cc2)c1)c1ccccc1`, the “activity, negative = inhibition” value is -12.3%.

In the case of `Clc1ccc(CSc2nncn3c2cc2occc23)cc1`, the “activity, negative = inhibition” value was -6.93%.

On to `CCN1CCc2nc3sc(C(=O)Nc4ccccc4OC(F)(F)F)c(N)c3cc2C1`, for which the “activity, negative = inhibition” value is 7.89%.

Regarding `O=C(CSc1nc(-c2cccc(F)c2)[nH]c1-c1ccccc1)Nc1ccc2c(c1)OCO2`, the “activity, negative = inhibition” value was -13.5%.

As to `CC1=C/C(=N\OS(=O)(=O)c2ccccc2)C=CC1=O`, the Potency is 12.6 µM (active).

`COc1cccc(Nc2nc(N)c([N+](=O)[O-])c(NCc3ccco3)n2)c1`: the Potency was 3.16 µM (active).

Regarding `COc1ccc(C2CC(c3ccccc3)=NN2C(=O)CSc2nccc(=O)[nH]2)cc1` (centres undefined), the “activity, negative = inhibition” value was 3.39%.

As to `Cc1ccc(Cn2c(C)c3cnn(CC(=O)NCc4ccccc4)c(=O)c3c2C)cc1`, the “activity, negative = inhibition” value is 5.78%.
